The supplement of paper PMC9262897, “Low-cost anti-mycobacterial drug discovery using engineered E. coli” (Nature Communications, 2022)
Where a name gives a salt, the structure may show the parent alone. ± gives the standard deviation of the averaged measurements.

test system: E. coli TESEC Mtb Alr; assay: growth (OD600 after 10 h); higher = more growth (less inhibition); conditions: arabinose 100000 nM; compound 0.1 mM; raw OD600 reference: median of DMSO wells 0.201, cell-free background 0.041
Method: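 TESEC Mtb Alr E. coli, or the Alr+ wild-type control, in 384-well plates with Prestwick library compounds at 0.1 mM and 1% DMSO, across arabinose induction levels of 1E3 to 1E7 nM. Growth is read as OD600 after 10 h at 37 °C in triplicate biological replicates.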

Going from `CN1CCc2c(c3ccccc3n2Cc2ccccc2)C1` [Mebhydroline 1,5-naphtalenedisulfonate] to `CN1CCCC(CC2c3ccccc3Sc3ccccc32)C1` (stereo not given) [Metixene hydrochloride], the growth falls from 0.199 ± 0.02 to 0.04217 ± 0.00038.

Compared with `C[C@@H](O[C@H]1OCCN(Cc2n[nH]c(=O)[nH]2)[C@H]1c1ccc(F)cc1)c1cc(C(F)(F)F)cc(C(F)(F)F)c1` [Aprepitant], `COc1ccc(-c2ccc3cc(C(=O)O)ccc3c2)cc1C12CC3CC(CC(C3)C1)C2` [Adapalene] is higher in growth: 0.0735 ± 0.0056 for the first, 0.185 ± 0.013 for the second.

`COc1cccc(N(C)C(=S)Oc2ccc3c(c2)CCCC3)n1` [Liranaftate] and `O=C(Oc1cccc2cccnc12)c1ccccc1` [Benzoxiquine] are within error of each other in growth: 0.167 ± 0.0063 for the first, 0.172 ± 0.014 for the second.

Going from `Oc1c(Cl)cc(Cl)c(Cl)c1Cc1c(O)c(Cl)cc(Cl)c1Cl` [Hexachlorophene] to `Clc1ccc(COC(Cn2ccnc2)c2ccc(Cl)cc2Cl)c(Cl)c1` (stereo not given) [Miconazole], the growth rises from 0.04433 ± 0.00015 to 0.0741 ± 0.0079.

Compared with `CC1(C)S[C@@H]2[C@H](NC(=O)[C@H](N)c3ccccc3)C(=O)N2[C@H]1C(=O)O` [Ampicillin trihydrate], `CC(=O)OCC1=C(C(=O)O)N2C(=O)[C@@H](NC(=O)Cc3cccs3)[C@H]2SC1` [Cephalothin sodium salt] is higher in growth: 0.189 ± 0.024 for the first, 0.283 ± 0.03 for the second.

`CCC(=O)O[C@]1(C(=O)SCF)[C@H](C)C[C@H]2[C@@H]3C[C@H](F)C4=CC(=O)C=C[C@]4(C)[C@@]3(F)[C@@H](O)C[C@@]21C` [Fluticasone propionate] and `C[C@@H]1C[C@H]2[C@@H]3C[C@H](F)C4=CC(=O)C=C[C@]4(C)[C@@]3(F)[C@@H](O)C[C@]2(C)[C@@]1(O)C(=O)COC(=O)C(C)(C)C` [Flumethasone pivalate] are within error of each other in growth: 0.21 ± 0.012 for the first, 0.209 ± 0.016 for the second.

`CCCC(=O)Nc1ccc(OCC(O)CNC(C)C)c(C(C)=O)c1` (stereo not given) [Acebutolol hydrochloride] and `COC(=O)CCc1ccc(OCC(O)CNC(C)C)cc1` (stereo not given) [Esmolol hydrochloride] are within error of each other in growth: 0.202 ± 0.014 for the first, 0.218 ± 0.0079 for the second.

`CC(C)(C)NC[C@H](O)COc1cccc2c1CCCC2=O` [(-) -Levobunolol hydrochloride] and `CC(C)NCC(O)c1ccc(O)c(O)c1` (single isomer, unassigned; (+)) [(+)-Isoproterenol (+)-bitartrate salt] are within error of each other in growth: 0.189 ± 0.0065 for the first, 0.18 ± 0.015 for the second.

`O=c1[nH]cnc2c1ncn2[C@H]1CC[C@@H](CO)O1` [Didanosine] and `C[C@]12C[C@H](O)[C@H]3[C@@H](CCC4=CC(=O)CC[C@@]43C)[C@@H]1CC[C@@H]2C(=O)CO` [Corticosterone] are within error of each other in growth: 0.16 ± 0.015 for the first, 0.143 ± 0.015 for the second.

`C[C@@H]1CCC[C@H](C)N1NC(=O)c1ccc(Cl)c(S(N)(=O)=O)c1` [Clopamide] and `CCCc1nn(C)c2c(=O)[nH]c(-c3cc(S(=O)(=O)N4CCN(C)CC4)ccc3OCC)nc12` [Sildenafil] are within error of each other in growth: 0.217 ± 0.022 for the first, 0.186 ± 0.016 for the second.

Compared with `O=C1[C@H]2CCCC[C@H]2C(=O)N1CCCCN1CCN(c2nsc3ccccc23)CC1` [Perospirone], `CC[N+](CC)(CC)CCC(O)(c1ccccc1)C1CCCCC1` (stereo not given) [Tridihexethyl chloride] is higher in growth: 0.146 ± 0.0072 for the first, 0.199 ± 0.019 for the second.

Compared with `C[C@H]1O[C@H](O[C@H]2[C@H](O)[C@@H](O)[C@@H](O[C@@H]([C@H](O)[C@@H](O)C=O)[C@H](O)CO)O[C@@H]2CO)[C@H](O)[C@@H](O)[C@@H]1N[C@H]1C=C(CO)[C@@H](O)[C@H](O)[C@H]1O` [Acarbose], `CC(C)(C)C(=O)OCOC(=O)[C@@H]1N2C(=O)[C@@H](/N=C/N3CCCCCC3)[C@H]2SC1(C)C` [Pivmecillinam hydrochloride] is higher in growth: 0.244 ± 0.0037 for the first, 0.326 ± 0.0058 for the second.

`O=P(O)(O)C(O)(Cn1ccnc1)P(=O)(O)O` [Zoledronic acid hydrate] and `N#Cc1cc(NC(=O)C(=O)O)c(Cl)c(NC(=O)C(=O)O)c1` [Lodoxamide] are within error of each other in growth: 0.192 ± 0.022 for the first, 0.173 ± 0.0062 for the second.

`CC1=Nc2ccc(Cl)cc2S(=O)(=O)N1` [Diazoxide] and `Cc1c(O)c(=O)n(-c2ccccc2)n1C` [Antipyrine, 4-hydroxy] are within error of each other in growth: 0.209 ± 0.04 for the first, 0.211 ± 0.0099 for the second.

Going from `COCCCOc1ccnc(C[S+]([O-])c2nc3ccccc3[nH]2)c1C` (stereo not given) [Rabeprazole Sodium salt] to `CC(CN(C)C)CN1c2ccccc2Sc2ccccc21` (stereo not given) [Trimeprazine tartrate], the growth rises from 0.135 ± 0.0037 to 0.189 ± 0.012.

`O=C(O)c1cc(/N=N/c2ccc(S(=O)(=O)Nc3ccccn3)cc2)ccc1O` [Sulfasalazine] and `Cc1ccc(O)c([C@H](CCN(C(C)C)C(C)C)c2ccccc2)c1` [Tolterodine tartrate] are within error of each other in growth: 0.193 ± 0.018 for the first, 0.201 ± 0.0068 for the second.

`COc1cc(C)c(/C=C/C(C)=C/C=C/C(C)=C/C(=O)O)c(C)c1C` [Acitretin] and `Cc1cc(C(C)(C)C)c(O)c(C)c1CC1=NCCN1` [Oxymetazoline hydrochloride] are within error of each other in growth: 0.228 ± 0.03 for the first, 0.196 ± 0.011 for the second.

`CCC1(c2ccccc2)C(=O)NCNC1=O` [Primidone] and `Cc1cc(-c2ccccc2)nnc1NCCN1CCOCC1` [Minaprine dihydrochloride] are within error of each other in growth: 0.201 ± 0.012 for the first, 0.182 ± 0.012 for the second.

First: CC(C)N1CCN(c2ccc(OCC3COC(Cn4cncn4)(c4ccc(Cl)cc4Cl)O3)cc2)CC1 (stereo not given) [Terconazole]
Second: CN1CCCN(C(c2ccccc2)c2ccc(Cl)cc2)CC1 (stereo not given) [Homochlorcyclizine dihydrochloride]
The growth of the first is higher: 0.23 ± 0.022 for the first, 0.09 ± 0.04 for the second.

Going from `NC[C@H]1CC[C@H](C(=O)O)CC1` [Tranexamic acid] to `COc1ccc(C[C@@H]2c3cc(OC)c(OC)cc3CC[N@+]2(C)CCC(=O)OCCCCCOC(=O)CC[N@@+]2(C)CCc3cc(OC)c(OC)cc3[C@H]2Cc2ccc(OC)c(OC)c2)cc1OC` [Cisatracurium besylate], the growth falls from 0.215 ± 0.031 to 0.166 ± 0.0072.
